Results on 40 molecules are retold here after ChEMBL document CHEMBL1157539, “Thousands of chemical starting points for antimalarial lead identification” (Nature, 2010).

Molecules are shown by their SMILES.

The Inhibition is how much of the control response was suppressed.

The test system of one test is Plasmodium falciparum. Nature of the test: GSK_TCMDC: Inhibition of Plasmodium falciparum 3D7 in whole red blood cells, using parasite LDH activity as an index of growth. Test compounds present at 2uM. The class given is functional.
`COc1cc([N+](=O)[O-])ccc1NC(=O)c1cc(Cl)ccc1O`: the Inhibition came out at 87%.
For `COc1cc(Cc2cnc(N)nc2N)ccc1OCc1ccc(-c2csnn2)cc1`, the Inhibition is 97%.
`Cn1c(=O)c(-c2c(Cl)cccc2Cl)cc2cnc(Nc3ccc(N4CCOCC4)cc3)nc21` returned an Inhibition of 98%.
Molecule `O=C(O)/C=C/c1cccc(F)c1F` showed an Inhibition of 96%.
In the case of `CCCN(CCC)CCOc1ccc(C(O)(C#CC(O)(c2ccc(OCCN(CCC)CCC)cc2)c2cccc(Cl)c2)c2cccc(Cl)c2)cc1` (stereo not drawn), the Inhibition is on record as 100%.
The same measure, in the same setting: as for `Cc1ccc(NC(=O)NC2CCN(CCC(NC(=O)Cc3ccccc3)c3ccc(Cl)c(Cl)c3)CC2)cc1` (stereo not drawn), the figure is 100%; as for `Br.C=CCc1cc(C)ccc1OCCCON1C(N)=NC(N)=NC1(C)C`, 96%; as for `O=C(/C=C/c1ccc(Cl)c(Cl)c1)NCCCCCN1CCC(NC(=O)c2ccc(F)cc2F)CC1`, 96%.
On to `Fc1ccccc1COc1ccc(Nc2ncnc3ccc(I)cc23)cc1Cl`, for which the Inhibition is listed as 90%.
For `COc1ccc(Nc2nc(NCc3ccco3)c3ccccc3n2)cc1.Cl`, the Inhibition is on record as 99%.
Take `O=C1COC2(CN1CC1CCN(Cc3ccc(O)c(Cl)c3)C1)c1ccccc1-c1ccccc12.O=CO` (stereo not drawn): the Inhibition stood at 93%.
Same read-out and setting: in the case of `COc1ccc2c(NN=Cc3cccnc3)ccnc2c1` it was 97%.
The same measure, in the same setting: in the case of `Cn1cc(CN2CCCC(COC(c3ccc(F)cc3)c3ccc(F)cc3)C2)cn1` (stereo not drawn) it was 98%; in that of `O=C(O)C(F)(F)F.c1ccc(CNCc2cccc(-c3csc(-c4nc5ccccc5[nH]4)c3)c2)cc1`, 100%.
As to `Nc1ccc2nc(C=Cc3ccc(Cl)cc3)[nH]c2c1`, the Inhibition is recorded as 91%.
As for `Cc1nc2ccc(NC(=O)c3cc(S(=O)(=O)N(C)C)ccc3Cl)cc2s1`, the Inhibition was determined as 91%.
Consider `COc1ccc(Oc2cnc(N)nc2N)c(C(C)C)c1`, for which the Inhibition is on record as 97%.
Still for that read-out and setting: as for `Cc1ccccc1C1CCN(C2CCC(NC(=O)c3ccc(-c4cccc(C(F)(F)F)c4)o3)CC2)CC1` (stereo not drawn), the figure is 99%.
For `COc1cc2c(cc1OC)C(c1ccc(Br)cc1)CN(C)CC2.Cl` (stereo not drawn), the Inhibition came out at 86%.
On to `CCn1ncc(Cl)c1CN(C)S(=O)(=O)c1ccc(Br)cc1`, for which the Inhibition is 90%.
Regarding `Cc1nc(-c2ccc(C#N)cc2)sc1C(=O)NCCCCN1CCC(c2ccc3c(c2OCCO)CCCC3)CC1.Cl`, the Inhibition is 99%.
For the molecule `COc1ccc(CC(=O)NC(CCN2CCC3(CC2)CN(S(C)(=O)=O)c2ccccc23)c2ccc(Cl)c(Cl)c2)cc1OC` (stereo not drawn), the Inhibition stood at 92%.
`OC(CNc1ccnc(Nc2cccc(OCCCN3CCOCC3)c2)n1)c1ccccc1` (stereo not drawn): the Inhibition is 97%.
For the molecule `c1ccc(CCNc2nc(NCC(c3ccccc3)c3ccccc3)c3nc[nH]c3n2)cc1`, the Inhibition is listed as 100%.
On the same count and under the same terms, in the case of `CCN1CCN(Cc2ccc3nc(-c4cc(C)n(Cc5cc(Cl)ccc5OCc5ccccc5)n4)[nH]c3c2)CC1.Cl` it was 100%; in that of `CCCc1cc(NC2CCN(C)CC2)nc(Nc2ccc(C)cc2)n1`, 100%; in that of `Cc1cc(=NN=Cc2ccccc2Cl)c2cc(C(F)(F)F)ccc2[nH]1`, 100%.
Still for that read-out and setting: as for `CCOC(=O)N[C@@H]1CN[C@@H](C#Cc2cc3c(Nc4ccc(OCc5cccc(F)c5)c(Cl)c4)ncnc3s2)C1`, the figure is 86%.

In the next test the test system is Plasmodium falciparum. The test can be described thus: GSK_TCMDC: Inhibition of Plasmodium falciparum Dd2 in whole red blood cells, using parasite LDH activity as an index of growth. Test compounds present at 2uM. The class given is functional.
Molecule `COCCn1c(-c2cccc(Cl)c2)nn(-c2ccc([N+](=O)[O-])cc2C#N)c1=S` displayed an Inhibition of 100%.
Same read-out and setting: in the case of `Cc1cccc2nc(-c3ccc(-c4cccc(CN5CCCC5CN)c4)s3)[nH]c12.O=C(O)C(F)(F)F` (stereo not drawn) it was 45%; in that of `O=C(NCC1CC1)C1Cc2c([nH]c3ccc(Br)cc23)C2(CCN(CCc3ccccc3)CC2)N1` (stereo not drawn), 25%; in that of `O=C(Nc1cccc(C(F)(F)F)c1)c1ccc(S(=O)(=O)NCC2CCN(CC3CCCCC3)CC2)cc1.O=C(O)C(F)(F)F`, 49%.
`CN1CCN(CCCN(Cc2cccc(-c3ccc(CNCc4ccc5c(c4)OCO5)cc3)c2)C(=O)CCC2CCCC2)CC1.O=C(O)C(F)(F)F` yielded an Inhibition of 84%.
Same read-out and setting: in the case of `O=C(Nc1ccc(Cl)cc1)c1cccc2nc(C(F)(F)F)[nH]c12` it was 98%; in that of `CC(C)(C)NCC(O)COc1ccc(Cl)cc1C1=NNC(=O)CC1.Cl` (stereo not drawn), 0%; in that of `COCCNc1nc(N2CCC(CNC(=O)c3ccc(-c4ccc(C(=O)N(C)C)cc4C)cc3)CC2)nc2cc(OC)c(OC)cc12`, 97%.
For `CN(C)c1ccc(-c2csc(C(=O)NC3CCN(CCC(C)(C)C)C3)c2)cc1.O=C(O)C(F)(F)F` (stereo not drawn), the Inhibition is given as 36%.
`CC(C)(C)c1ccc(C(=O)NC2CCC(CCN3CCc4ccc(S(C)(=O)=O)cc4CC3)CC2)cc1C(F)(F)F` (stereo not drawn) registered an Inhibition of 11%.
In turn, `CC(=O)c1cccc(NC(=O)NC2CCN(c3ccnc(Nc4ccc(F)cc4)n3)C2)c1` (stereo not drawn) returned an Inhibition of 94%.
Turning to `COc1c(C2CCN(CCCCNC(=O)c3cc(-c4ccc(Cl)cc4)[nH]c3C)CC2)ccc2c1CCCC2`, the Inhibition was 91%.
`COc1cc([N+](=O)[O-])ccc1NC(=O)c1cc(Cl)ccc1O` returned an Inhibition of 100%.
Same read-out and setting: as for `COc1cc(Cc2cnc(N)nc2N)ccc1OCc1ccc(-c2csnn2)cc1`, the figure is 0%; as for `Cn1c(=O)c(-c2c(Cl)cccc2Cl)cc2cnc(Nc3ccc(N4CCOCC4)cc3)nc21`, 97%.
On to `O=C(O)/C=C/c1cccc(F)c1F`, for which the Inhibition is given as 1%.
`CCCN(CCC)CCOc1ccc(C(O)(C#CC(O)(c2ccc(OCCN(CCC)CCC)cc2)c2cccc(Cl)c2)c2cccc(Cl)c2)cc1` (stereo not drawn) yielded an Inhibition of 98%.
In turn, `Cc1ccc(NC(=O)NC2CCN(CCC(NC(=O)Cc3ccccc3)c3ccc(Cl)c(Cl)c3)CC2)cc1` (stereo not drawn) had an Inhibition of 2%.
In turn, `Br.C=CCc1cc(C)ccc1OCCCON1C(N)=NC(N)=NC1(C)C` returned an Inhibition of 96%.
Molecule `O=C(/C=C/c1ccc(Cl)c(Cl)c1)NCCCCCN1CCC(NC(=O)c2ccc(F)cc2F)CC1` gave an Inhibition of 11%.
With `Fc1ccccc1COc1ccc(Nc2ncnc3ccc(I)cc23)cc1Cl`, the Inhibition turned out to be 37%.
Regarding `COc1ccc(Nc2nc(NCc3ccco3)c3ccccc3n2)cc1.Cl`, the Inhibition is 76%.
Regarding `O=C1COC2(CN1CC1CCN(Cc3ccc(O)c(Cl)c3)C1)c1ccccc1-c1ccccc12.O=CO` (stereo not drawn), the Inhibition came out at 50%.
Take `COc1ccc2c(NN=Cc3cccnc3)ccnc2c1`: the Inhibition is listed as 26%.
Still for that read-out and setting: in the case of `Cn1cc(CN2CCCC(COC(c3ccc(F)cc3)c3ccc(F)cc3)C2)cn1` (stereo not drawn) it was 100%; in that of `O=C(O)C(F)(F)F.c1ccc(CNCc2cccc(-c3csc(-c4nc5ccccc5[nH]4)c3)c2)cc1`, 54%.
As to `Nc1ccc2nc(C=Cc3ccc(Cl)cc3)[nH]c2c1`, the Inhibition was found to be 83%.
The same measure, in the same setting: as for `Cc1nc2ccc(NC(=O)c3cc(S(=O)(=O)N(C)C)ccc3Cl)cc2s1`, the figure is 77%.
In turn, `COc1ccc(Oc2cnc(N)nc2N)c(C(C)C)c1` yielded an Inhibition of 0%.
`Cc1ccccc1C1CCN(C2CCC(NC(=O)c3ccc(-c4cccc(C(F)(F)F)c4)o3)CC2)CC1` (stereo not drawn) returned an Inhibition of 100%.
Molecule `COc1cc2c(cc1OC)C(c1ccc(Br)cc1)CN(C)CC2.Cl` (stereo not drawn) returned an Inhibition of 0%.
`CCn1ncc(Cl)c1CN(C)S(=O)(=O)c1ccc(Br)cc1` displayed an Inhibition of 70%.
Turning to `Cc1nc(-c2ccc(C#N)cc2)sc1C(=O)NCCCCN1CCC(c2ccc3c(c2OCCO)CCCC3)CC1.Cl`, the Inhibition stood at 10%.
`COc1ccc(CC(=O)NC(CCN2CCC3(CC2)CN(S(C)(=O)=O)c2ccccc23)c2ccc(Cl)c(Cl)c2)cc1OC` (stereo not drawn) yielded an Inhibition of 77%.
On to `OC(CNc1ccnc(Nc2cccc(OCCCN3CCOCC3)c2)n1)c1ccccc1` (stereo not drawn), for which the Inhibition came out at 25%.
With `c1ccc(CCNc2nc(NCC(c3ccccc3)c3ccccc3)c3nc[nH]c3n2)cc1`, the Inhibition was 95%.
Still for that read-out and setting: in the case of `CCN1CCN(Cc2ccc3nc(-c4cc(C)n(Cc5cc(Cl)ccc5OCc5ccccc5)n4)[nH]c3c2)CC1.Cl` it was 97%.
Molecule `CCCc1cc(NC2CCN(C)CC2)nc(Nc2ccc(C)cc2)n1` had an Inhibition of 20%.
As to `Cc1cc(=NN=Cc2ccccc2Cl)c2cc(C(F)(F)F)ccc2[nH]1`, the Inhibition was determined as 75%.
The same measure, in the same setting: in the case of `CCOC(=O)N[C@@H]1CN[C@@H](C#Cc2cc3c(Nc4ccc(OCc5cccc(F)c5)c(Cl)c4)ncnc3s2)C1` it was 13%.
